In all, about 33,000 sequences were measured (“E-score (-0.5 to 0.5)”: median about -0.0059, highest 2% from about 0.26 on). For the sample, the highest values were picked, then their nearest neighbours and some sequences at random.
Each sequence was assayed against T1, Cin5 (UniProt P40917) (assay: PBM E-score (8-mer binding enrichment) (E-score (-0.5 to 0.5)); higher = stronger / more preferred TF binding). Details: protein concentration: 100 nM; construct: GST-full length.
T1 sequence: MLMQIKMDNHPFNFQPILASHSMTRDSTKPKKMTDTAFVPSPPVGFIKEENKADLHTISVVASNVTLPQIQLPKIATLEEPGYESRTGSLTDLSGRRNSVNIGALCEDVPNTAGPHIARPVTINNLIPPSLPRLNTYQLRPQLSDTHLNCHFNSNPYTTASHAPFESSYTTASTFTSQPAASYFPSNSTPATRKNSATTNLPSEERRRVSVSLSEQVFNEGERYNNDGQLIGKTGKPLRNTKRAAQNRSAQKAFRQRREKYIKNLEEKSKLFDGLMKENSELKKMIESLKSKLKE
Summary of the method: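 Masliner-normalised scans of fluorescent anti-GST signal were the basis for scoring. That signal came from GST-tagged yeast transcription factors applied at about 100-200 nM to double-stranded universal all-10-mer Agilent arrays on fresh or once-stripped slides. Each ungapped eight-base word, pooled with its reverse complement, received an E-score from the Universal PBM Analysis Suite.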

Row | Sequence | PBM E-score
1 | CCTTATCA | 0.0994
2 | CTTCAAAA | 0.0157
3 | CCGCTTAC | 0.334
4 | AAAGCATC | 0.134
5 | ATGTAAGA | 0.274
6 | CGTAACCA | 0.192
7 | CCACCGGA | 0.0953
8 | GTCGCGAC | 0.317
9 | CACAACTA | 0.211
10 | CGTAGATA | 0.0684
11 | CTAAATTC | 0.0709
12 | ATATATAG | 0.26
13 | ACGGAAAA | 0.161
14 | CATTAACG | 0.0883
15 | ATCAACGA | 0.0637
16 | AGTAATAA | 0.193
17 | GTCACAAA | -0.0564
18 | ACATAATA | 0.364
19 | CAGTTACC | -0.0935
20 | AGCTGATG | 0.14
21 | AGGGCCAC | -0.194
22 | ATTCATTG | 0.116
23 | CAATATAA | 0.295

Row | Sequence | PBM E-score
24 | AAACTAAG | 0.185
25 | ACAACCAT | 0.306
26 | GTAGAACA | -0.165
27 | GTGGCTAA | 0.181
28 | TCGGCAGA | -0.0269
29 | AACCAAAA | 0.204
30 | GAGCGGGA | -0.0794
31 | GTGGAATA | 0.193
32 | CTTTGCGC | 0.123
33 | ACGATTAT | 0.274
34 | AATCGCTA | -0.0414
35 | AGCAGAGA | 0.0498
36 | GAGCGGTA | -0.0453
37 | ATTATCAA | 0.274
38 | GGAAGCGA | 0.0828
39 | CAAGTTAC | 0.104
40 | CGGGTAGC | -0.214
41 | ACGTAATG | 0.334
42 | AATTATCA | 0.251
43 | GCACCTAA | -0.0501
44 | AAACTAGA | -0.116
45 | AACTCAAT | 0.165
46 | AGTACGAG | 0.0932

Row | Sequence | PBM E-score
47 | CCTAATCC | 0.029
48 | GTCACGCA | 0.0339
49 | GCACTACC | -0.00786
50 | AATTTAGA | 0.0855
51 | GCATCATA | 0.0947
52 | CGATGGCA | -0.0471
53 | CTTACGAC | 0.103
54 | CAGTAACC | -0.021
55 | TCGCAAAA | 0.156
56 | ATTTGTAA | 0.326
57 | GTTAATCA | 0.239
58 | TGCTTAAA | 0.102
59 | GATTATTA | 0.316
60 | CATGCTTC | 0.0417
61 | AATCGTCG | 0.14
62 | CCCACGTA | -0.0439
63 | ATCTTACG | 0.164
64 | CAAATATG | 0.117
65 | AACCTGAC | 0.131
66 | GGATGGCA | 0.27
67 | CAGTATCA | 0.0369
68 | GAGCGGCC | -0.239
69 | ATTAATGA | 0.29

Row | Sequence | PBM E-score
70 | ACCAACGC | -0.0288
71 | GCAGCACA | 0.00715
72 | ACTAATAT | 0.234
73 | CTCTATTA | 0.0158
74 | TGACTTAA | 0.268
75 | CGCACGGC | 0.001
76 | GGACCTGA | -0.107
77 | AGGGCACG | -0.206
78 | CGCATCTA | 0.271
79 | CCTAATCG | 0.155
80 | TAAATGAA | 0.129
81 | ATTTTTCC | -0.0233
82 | ACTGCCCT | -0.0972
83 | CTGTAATC | 0.128
84 | GATATACA | 0.138
85 | ATAACGTA | 0.313
86 | ACACTCAC | 0.066
87 | ATAAATAT | 0.226
88 | AAATGGAA | 0.0906
89 | ACGGAAAT | 0.305
90 | AGTAATCC | 0.243
91 | TATGGTAA | 0.288
92 | CCTAGAGA | -0.119

Row | Sequence | PBM E-score
93 | GCTGGCCC | -0.269
94 | CTCATTAA | 0.175
95 | CGACATAC | 0.104
96 | CTACAAAA | 0.111
97 | CCATTACA | 0.223
98 | CTTATGCA | 0.106
99 | ACTCGTGG | -0.041
100 | CTTACGAA | 0.26
101 | AATATATT | 0.363
102 | ACTAAGCA | 0.241
103 | ATATAACG | 0.273
104 | GCGCAGAC | -0.178
105 | TCATATGA | 0.272
106 | TATGGGGA | 0.27
107 | GACGGTCC | -0.201
108 | GATAAGCC | 0.0299
109 | CTGACGTC | 0.035
110 | AATCATAT | 0.193
111 | CATAATCG | 0.324
